This is a sample that favours compounds with a hit; in the whole collection about 19% have one here.
DT40 TDP1 CPT: growth inhibition of DT40 Tdp1-/-;hTDP1 cells with camptothecin (screen for TDP1 inhibitors); chicken DT40 Tdp1-/-;hTDP1 cells + 20 nM CPT, ATP luminescence, 48 h; Potency, µM (highest dose often 46.2 µM), without a hit: at the highest dose activity change, negative = growth inhibition, actives largely listed as inhibitors; 420,000 tested, 12% active; AID 686979; also: nearly all actives have a fitted effect of over 55% in size
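Chicken DT40 Tdp1-/- cells complemented with human TDP1, 400 cells/well, exposed to compounds plus 20 nM camptothecin for at least 48 h at 37 C; viability read as ATP content by CellTiter-Glo luminescence.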
KB-V1 cytotox: kills drug-selected multidrug resistant KB-V1 cells. KB-V1 MDR cells viability, CellTiter-Glo, 72 h. Potency, µM (top dose mostly 46.1 µM), actives largely listed as cytotoxic. 400,000 tested, 3.4% active; also: nearly all actives have a fitted effect of over 60% in size
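KB-V1, DMEM (no phenol red) + 10% FBS; cpd pin-transferred, titration series; 72 h, 37 degrees C; CellTiter-Glo, luminescence. Data normalized, curve-fit.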
HT1080 IDH1KD tx: kills HT-1080 cells with IDH1 knockdown; HT-1080 IDH1 knockdown viability, ATP luminescence, 48 h; Potency, µM (highest dose often 46.1 µM), for inactives: top-dose activity, negative = toxicity, most hits filed as cytotoxic; AID 686971; 360,000 tested, 2% active;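 also: 0% = DMSO wells and -100% = cell-free medium wells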
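HT-1080-IDH1KD cells (IDH1 knocked down), 750/well in RPMI with 5% FBS, treated with compound 48 h at 37 degrees C. Viability by CellTiter-Glo luminescence, normalised to DMSO and no-cell wells; concentration-response curves classed.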
KB-3-1 tox: kills parental KB-3-1 adenocarcinoma cells; KB-3-1 viability, CellTiter-Glo ATP luminescence, 72 h; Potency, µM (doses to about 46.1 µM), hits mostly cytotoxic; 400,000 tested, 1.4% active; AID 1347075; also: nearly all actives have a fitted effect of over 60% in size
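Here the drug-naive KB-3-1 line serves as comparator for MDR sub-line selectivity; cells received compound titrations, 72 h at 37 °C, then CellTiter-Glo readout.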
TDP1 cell noCPT: qHTS for Inhibitors of human tyrosyl-DNA phosphodiesterase 1 (TDP1): qHTS in cells in absence of CPT | DT40 Tdp1-/- hTDP1 cells, no CPT, ATP luminescence, 48 h | Potency, µM (top dose mostly 46.2 µM), for inactives: at the highest dose activity change, negative = growth inhibition, usual class: inhibitors | 420,000 tested, 15% active | AID 686978, 2013; also: nearly all actives have a fitted effect of over 55% in size
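Luminescent ATP content (CellTiter-Glo) served as the growth readout. Knockout chicken DT40 cells expressing human TDP1 were exposed to compounds without camptothecin for a minimum 48 hr at 37 °C.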
HT1080-NT tox: kills 2HG-producing HT-1080-NT fibrosarcoma cells; HT-1080-NT fibrosarcoma viability, CellTiter-Glo ATP luminescence, 48 h; Potency, µM (doses to about 46.1 µM), for inactives: top-dose activity, negative = less viability, usual class: cytotoxic; 360,000 tested, 1.6% active; AID 686970;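 also: NT is the 2HG producing partner of a matched IDH1 knockdown line; 0% = DMSO-treated cells and -100% = media-only wells without cells; nearly all actives have a fitted effect of over 55% in size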
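750 cells/well, RPMI + 5% FBS; 2 h settle, compound pin-transfer, 48 h at 37 degrees C. CellTiter-Glo 10 min RT, luminescence. Normalized to DMSO and media-only wells.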
* marks the source's active call; other numbers are inactive results; i = inactive; ? = inconclusive; nt = no result given; [ ] = dose if it differs, or a comment. Calls follow the shape of the dose curve; as a rule, active = well fitted curve in the direction sought with a large enough effect; inconclusive = small, poorly fitted or top-dose-only effect, or another doubt; inactive = no such curve, though single readings can be large; an effect the other way counts as inactive or inconclusive. Unless noted, % is scaled to controls: 0 for no effect and ±100 for the full control effect; potency is read from the fitted curve at half-maximal effect.

SMILES | DT40 TDP1 CPT | KB-V1 cytotox | HT1080 IDH1KD tx | KB-3-1 tox | TDP1 cell noCPT | HT1080-NT tox
O=C(c1cnn(-c2nccc(-c3ccco3)n2)c1C1CC1)N1CCCCC1c1cccnc1 (configuration not stated) | 14.3%[9.04 µM] | nt | nt | nt | -8.2% | nt
Cc1ccc(C(=O)N(CCc2ccccc2)Cc2ccccc2)cc1S(=O)(=O)N1CCCCC1 | ? | i | -9.1% | ? | 18.4µM* | -20.5%
CCOC(=O)[C@H]1[C@H]2COc3ccc(Br)cc3[C@@H]2N2C(=O)N(c3ccccc3)C(=O)[C@@]12C | 18.4µM* | i | 1.2% | i | -28.3% | -0.9%
CN1C=CC2=C(C#N)C(N)C(C#N)(C#N)C(c3ccccc3)C2C1 (configuration not stated) | -29.3% | 14.6µM* | -4.4% | i | ? | -0.5%
CC[C@@]1(C(=O)OC)N[C@H](CN(C)S(=O)(=O)c2ccc(F)cc2)[C@@H]2C(=O)N(C)C(=O)[C@@H]21 | -11.9% | i | 10.2% | i | -9.3% | 14.4%
Cc1ccc(C(=O)Nc2cccc(-c3cnc4ccccc4n3)c2)cc1 | -6.5% | i | 20.0% | i | -21.5% | -6.3%
c1ccc(N2CCN(c3nc4cc5c(cc4s3)OCCO5)CC2)cc1 | ? | 2.59µM* | 2.3% | ? | -19.9% | 6.4%
CCc1nn(CC(=O)NCc2cccc(OC)c2OC)c(=O)c2cc3occc3n12 | -14.8% | nt | nt | nt | -20.3% | nt
c1ccc(Nc2nc(NCc3ccco3)nc3nccnc23)cc1 | -2.7% | nt | 16.9% | nt | -25.6% | 18.0%
Cc1oc2c(cc(NS(=O)(=O)c3ccc(F)cc3)c3ccccc32)c1C(=O)OCc1ccccc1 | ? | i | nt | i | ? | nt
O=c1oc(-c2ccccc2Cl)nc2ccsc12 | ? | i | 10.3% | i | 14.6µM* | 5.2%
O=C(CCS(=O)(=O)c1ccccc1)Nc1nc2cc3c(cc2s1)OCCO3 | ? | i | ? | i | ? | -0.1%
CC(C)C(=O)NNc1ccccc1 | 3.3% | i | -8.3% | i | -2.9% | ?
O=C1CC(c2cc(-c3ccccc3)no2)C1 | -4.6% | i | 11.0% | ? | -20.3% | 22.9%
CCOC(=O)C1CCCN(C(=O)c2ccc(Cn3c(=S)[nH]c4cc(C(=O)OC)ccc4c3=O)cc2)C1 (configuration not stated) | ? | ? | -24.7% | i | 25.9µM* | 0.4%
CN(CC(=O)Nc1ccc(Cl)c(C(F)(F)F)c1)C(=O)CC1Sc2ccccc2NC1=O (configuration not stated) | 13µM* | nt | -12.1% | nt | 13µM* | -1.0%
Cc1ccc(-c2cc(-c3ccc4c(c3)NC(=O)CO4)nc3c2COc2ccccc2-3)cc1 | 5.17µM* | i | nt | i | 4.11µM* | nt
Cc1cc(C)cc(C(=O)OCC(=O)Nc2cccc(S(=O)(=O)NC3=NCCCCC3)c2)c1 | ? | 16.4µM* | -8.5% | ? | ? | 0.1%
COc1ccc(N2CCN(CCCNC(=O)C3COc4ccc(OC)cc4C3)CC2)cc1 (configuration not stated) | 14.6µM* | i | nt | i | 20.6µM* | nt
COc1ccc(NC2=C(NC(C)=O)C(=O)c3ccccc3C2=O)cc1 | 13µM* | i | ? | ? | 18.4µM* | -26.2%
C1CCC(CNc2c3c(nc4nnnn24)CCCC3)CC1 | ? | i | 5.1% | i | 11.6µM* | 4.4%
O=C(C[C@H]1C(=O)N(C2CCCCC2)C[C@@H]1Cc1ccccc1)Nc1ccccc1 | ? | ? | -0.1% | ? | 15.8µM* | -1.0%

Source: PubChem BioAssay (National Center for Advancing Translational Sciences (NCATS))
